Compound activity: PubChem, National Center for Advancing Translational Sciences (NCATS)
Luc counter = blocks Kinase-Glo luciferase, a counter-screen artifact. Kinase-Glo luciferase, ATP luminescence, 8 min. Potency, µM (titrated, usually from 38.3 µM), for the others: at the highest dose activity change, negative = inhibition, usual class: inhibitors. 200,000 tested, 0.28% active; note: % is set by controls: 0 for no effect and ±100 for the full control effect; nearly all actives have a fitted effect of over 60% in size
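Substrate mix (final 50 mM imidazole pH 7.2, 50 mM KCl, 7 mM MgCl2, 10 uM ATP, 0.01% Tween 20, 0.05% BSA) plus pin-tool compound, then Kinase-Glo detection mix; 8 min ambient, luminescence read.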
ELG1 genotox = genotoxicity induction in ELG1-luciferase HEK293T cells; Potency, µM (titrated, usually from 46 µM), for the others: at the highest dose activity change, positive = activation, usual class: activators; 330,000 tested, 1.3% active; HEK293T ELG1-luciferase reporter, luminescence, 16 h; note: % of control where 0% means no effect; nearly all actives have a fitted effect of over 60% in size
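ELG1-luciferase HEK293T cells, 2,000/well; compound pinned in; 16 hr, 37 °C, 5% CO2; ONE-Glo, 30 min RT; luminescence on CCD imager.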
Rab9 prom act = activators of Rab9 promoter; Huh7 Rab9 promoter-luciferase reporter, luminescence, 24 h; Potency, µM (series often up to 9.22 µM), for the others: at the highest dose activation, negative = inhibition, most hits filed as activators; 320,000 tested, 2.8% active; AID 485297; note: % of control where 0% means no effect; nearly all actives have a fitted effect of over 60% in size
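Using Huh7 cells stably transfected with Rab9 promoter–luciferase, compounds were incubated 24 h at 37 °C, 5% CO2; luciferase luminescence was read 10 min after reagent addition.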
FLuc counter = counter-screen for miR-21 project: firefly luciferase inhibitors or activators. P08659. AID 588342. Potency, µM (highest dose often 57.5 µM), for the others: top-dose activity change, negative = inhibition, actives largely listed as inhibitors. purified FLuc, Km substrates, luminescence inhibition. 360,000 tested, 6.9% active;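 note: plate controls were vehicle for no effect and reference inhibitor for full effect; nearly all actives have a fitted effect of over 55% in size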
Target sequence (P08659 whole entry, looked up): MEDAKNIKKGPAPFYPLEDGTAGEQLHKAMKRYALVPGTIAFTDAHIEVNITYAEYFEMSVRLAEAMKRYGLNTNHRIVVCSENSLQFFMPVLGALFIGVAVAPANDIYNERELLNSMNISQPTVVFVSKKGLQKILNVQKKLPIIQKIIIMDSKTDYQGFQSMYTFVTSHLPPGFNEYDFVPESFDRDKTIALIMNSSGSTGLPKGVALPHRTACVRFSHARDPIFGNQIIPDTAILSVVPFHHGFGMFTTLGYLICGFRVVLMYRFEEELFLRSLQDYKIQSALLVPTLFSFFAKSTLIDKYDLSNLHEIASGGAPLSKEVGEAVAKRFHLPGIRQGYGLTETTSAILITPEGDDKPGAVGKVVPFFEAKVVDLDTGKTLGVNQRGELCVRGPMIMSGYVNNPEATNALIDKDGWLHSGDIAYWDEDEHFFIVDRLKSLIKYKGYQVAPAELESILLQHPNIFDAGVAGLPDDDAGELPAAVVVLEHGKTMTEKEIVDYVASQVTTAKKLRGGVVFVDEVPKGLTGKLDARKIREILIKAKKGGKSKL
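Purified P. pyralis luciferase (10nM final) with 10uM D-luciferin and 10uM ATP (Km levels) in 50mM Tris acetate pH 7.5, 10mM Mg acetate, 0.01% Tween-20, 0.05% BSA; qHTS 6-point titration, ~60 µM downward; luminescence read.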
NPC1 promoter act = NPC1 promoter activation. Huh7 NPC1 promoter luciferase reporter, 24 h. Potency, µM (doses to about 9.22 µM), inactives show top-dose activation, usual class: activators. 320,000 tested, 2.4% active; note: % of control where 0% means no effect; nearly all actives have a fitted effect of over 60% in size
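Stably transfected Huh7 (NPC1 promoter→luciferase), 1500 cells/well in Opti-MEM + 10% FBS, 2 h settle, then compound 24 h at 37 °C. Luminescence after 10 min with Amplite reagent.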
SMN2 splice up = enhancers of SMN2 splice variant expression; 210,000 tested, 2.8% active; Potency, µM (titrated, usually from 46.1 µM), without a hit: at the highest dose activity change, positive = activation, usual class: activators; HEK293 SMN2-luciferase splicing reporter, luminescence, 30-36 h; note: % of control where 0% means no effect; nearly all actives have a fitted effect of over 55% in size
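HEK293 cells carry an SMN2 minigene-luciferase reporter in which exon 7 inclusion puts luciferase in frame. Cells were seeded at 2000 cells/well, attached for 10-12 hours, then exposed to compounds for 30-36 hours at 37C before ONE-Glo luminescence.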
* marks the source's active call; other numbers are inactive results; [ ] = dose if it differs, or a comment. Hits are enriched below; roughly 7.5% of the tested compounds scored in any of these assays. Calls come from the whole dose curve; as a rule, active = well fitted curve in the direction sought with a large enough effect; inconclusive = small, poorly fitted or top-dose-only effect, or another doubt; inactive = no such curve, though single readings can be large; an effect the other way counts as inactive or inconclusive. Potency is the fitted concentration of half-maximal effect.

O=C(Cn1ncc2c(Cl)cccc21)NCc1cccc(Br)c1 was read as FLuc counter 4.78µM*.
`COc1cccc(CNC(=O)CCc2ccc(OC)c(OC)c2)c1` gave ELG1 genotox -0.7%, Rab9 prom act -5.0%, FLuc counter -0.4% and NPC1 promoter act 1.3%.
O=C(CSc1nnc(-c2ccccn2)o1)Nc1ccc(F)cc1 was read as ELG1 genotox inconclusive, Rab9 prom act inconclusive, FLuc counter 5.9% and NPC1 promoter act 2µM*.
For Cc1c(C(=O)Nc2ccc(-c3nc4cc(Cl)ccc4o3)cc2)oc2ccccc12 the results were FLuc counter -0.8% and SMN2 splice up -2.6%.
Screening CC(C)Cn1c(SC(C)C(=O)Nc2ccc(N3CCOCC3)cc2)nc2ccccc21 (stereo unspecified) returned Luc counter 1.1%, ELG1 genotox 2.3%, Rab9 prom act -1.8%, FLuc counter inconclusive, NPC1 promoter act -2.8% and SMN2 splice up -6.2%.
COc1ccc(/C=N/NC(N)=S)cc1OC(=O)c1cccc2ccccc12 was read as Luc counter -4.1%, ELG1 genotox -5.3%, Rab9 prom act 5.3%, FLuc counter 6.01µM*, NPC1 promoter act 1.1% and SMN2 splice up -47.3%.
`c1ccc(Cc2cc(-c3ccccc3)on2)cc1` gave Luc counter -1.6%, ELG1 genotox inconclusive, Rab9 prom act inconclusive, FLuc counter 12µM*, NPC1 promoter act 27.5% and SMN2 splice up inconclusive.
For Cc1cc(N)c2cc(NC(=O)/C=C/c3ccccc3Cl)ccc2n1 the results were ELG1 genotox 4.7%, Rab9 prom act -19.9%, FLuc counter 13.5µM* and NPC1 promoter act -7.9%.
For COc1ccc(CNC(=O)[C@@H](NC(=O)C2CCN(C(=O)[C@@H](N)CCSC)CC2)C(C)C)cc1 the results were ELG1 genotox -1.5%, Rab9 prom act -7.7%, FLuc counter 2.2% and NPC1 promoter act -3.2%.
`Cc1ccc(/C=N/NC(=O)c2cccs2)cc1[N+](=O)[O-]` gave Luc counter -2.4%, ELG1 genotox 9.1%, Rab9 prom act inconclusive, FLuc counter 7.57µM*, NPC1 promoter act inconclusive and SMN2 splice up inconclusive.
Screening CN(C)c1ccc(/C=N/NC(=O)c2ccccc2O)o1 returned Luc counter -2.9%, ELG1 genotox 1.5%, Rab9 prom act 4.8%, FLuc counter 21.3µM*, NPC1 promoter act -3.0% and SMN2 splice up 1.2%.
For O=C1NCCC/C1=N/Nc1ccc(F)cc1 the results were Luc counter -8.5%, ELG1 genotox inconclusive, Rab9 prom act -1.4%, FLuc counter -4.9%, NPC1 promoter act -1.1% and SMN2 splice up 8.3%.
Screening CN(CC1CCCN(CCc2ccccc2F)C1)C(=O)c1ccoc1 (stereo unspecified) returned ELG1 genotox -0.7%, Rab9 prom act -2.2%, FLuc counter 4.3% and NPC1 promoter act -4.0%.
For C=CCn1c(C)cc(C(=O)COc2ncnc3sccc23)c1C the results were Luc counter -2.0%, ELG1 genotox 2.59µM*, Rab9 prom act 0.794µM*, FLuc counter 2.39µM*, NPC1 promoter act 0.891µM* and SMN2 splice up 5.62µM*.
Nc1c(C(=O)Nc2ccccc2)sc2nc(-c3ccco3)ccc12 was read as Luc counter -2.7%, ELG1 genotox 5.7%, Rab9 prom act inconclusive, FLuc counter 12µM*, NPC1 promoter act inconclusive and SMN2 splice up 2.2%.
C=CCOc1ccc(/C=C/C(=O)OCC(=O)NCc2ccco2)cc1 was read as ELG1 genotox 8.5%, Rab9 prom act -3.5%, FLuc counter -17.9% and NPC1 promoter act -2.6%.
Cc1cccc(C(=O)O/N=C(\N)c2cccc([N+](=O)[O-])c2)c1 was read as Luc counter -5.3%, ELG1 genotox inconclusive, Rab9 prom act 17.7%, FLuc counter 1.35µM*, NPC1 promoter act inconclusive and SMN2 splice up 15.9%.
